The source of these data is PubChem BioAssay (EPA / NIEHS).

Activity calls are given as the source filed them. How the source made its calls: active means hit-call score of the fitted dose curve at least 0.9, where 1 is the maximum; inactive means score below 0.9.

This test is described as follows: CCTE_Shafer_MEA_acute_per_network_burst_spike_number_mean: CCTE's Neural Acute Assay for Average Number of Spikes in a Network Burst, Shafer Lab (AID 2284019). On the procedure:
CCTE_Shafer_MEA_acute assay is conducted using Axion Biosystems 48 well microelectrode array (MEA) plates and Maestro recording system. Each well of the MEA plate contains a grid of 16 microelectrodes embedded in the culture surface. Electrically active cells, such as neurons, can be cultured over the electrodes, and electrical activity in these cells can be recorded extracellularly. The spontaneous firing of neurons is captured from each electrode on a microsecond timescale providing both temporally and spatially precise data. […] The CCTE_Shafer_MEA_acute assay uses primary cultures of rat cortical neurons. As these cultures mature over time, neural networks develop functional activity and form cohesive networks in which electrical activity can be highly coordinated. Baseline 40-minute recordings are made on days post-plating 13 or 15, followed by a secondary 40-minute recording after chemical exposure.CCTE_Shafer_MEA_acute_per_network_burst_spike_number_mean is a component of the CCTE_Shafer_MEA_acute assay. It measures the average number of spikes (action potential firings) in a network burst (temporally-clustered group of spikes across multiple electrodes) as the total number of spikes in a network burst divided by the number of network bursts during a recording in a microelectrode array (MEA) using Axion Biosystems Maestro 768 channel amplifier with the AxIS adaptive spike detector. The recordings before and after chemical treatment are used to calculate a percent change in the mean number of spikes in a network burst in each well.Data from the assay component CCTE_Shafer_MEA_acute_per_network_burst_spike_number_mean was analyzed into 1 assay endpoint. This assay endpoint, CCTE_Shafer_MEA_acute_per_network_burst_spike_number_mean, was analyzed in the negative analysis fitting direction relative to DMSO as the negative control and baseline of activity. Using a type of functional reporter, gain or loss-of-signal activity can be used to understand electrical activity.
Spontaneous activity in the cortical cultures was recorded using an Axion Biosystems Maestro 768 channel amplifier and Axion Integrated Studios (AxIS) v1.8 (or later) software. The amplifier recorded from all channels simultaneously (gain = 1200 x; sampling rate = 12.5 kHz/channel): raw signals were filtered with a Butterworth band-pass filter (300-5000 Hz), which filters out slower local field potentials leaving only fast potentials, i.e., "spikes", arising from extracellular currents associated with action potentials (Pine 2006; Wheeler and Nam 2011). On-line spike detection of filtered signals was conducted with the AxIS adaptive spike detector, using a threshold of 8x the root mean squared (rms) noise on each channel. Any electrodes with rms noise levels greater than 5 uV were grounded (e.g., no data were recorded). Once grounded, an electrode was grounded for the duration of the experiment. All recordings were conducted at 37 C. Wells were deemed usable if on the day of the exposure >/= 10 electrodes were active (defined as >/= 5 spikes/min). On DIV 13 or 15, a minimum of three wells from one cortical culture preparation were treated with each compound (0.03-40 uM). Prior to recording baseline activity, each mwMEA plate was placed in the Maestro at 37 C and allowed to sit for 20 min while firing rates stabilized. Baseline activity (40 min) was recorded before the addition of each compound. An additional 40 min of spontaneous activity was recorded in the presence of each compound. Changes in network parameters relative to baseline were assessed following compound treatment.
In the case of `CC(C)CCCCCCc1ccc(O)cc1`, the outcome was inactive. Still for that read-out and setting: to `OB(O)O` belongs “inactive”; to `CC(C)(C)[C@@H](O)[C@@H](Cc1ccc(Cl)cc1)n1cncn1`, “inactive”. The same measure, in the same setting: to `O=C(c1ccccc1)C1CCCCC1` belongs “inactive”.

Regarding `O=C(O)c1ccccc1`, the compound was called inactive.

The AC50 is the midpoint of the concentration-response curve, whichever way the signal moves. Regarding `Oc1ccc(C(c2ccc(O)cc2)C(Cl)(Cl)Cl)cc1`, the AC50 was 3.02 µM (active). Still for that read-out and setting: to `Cc1nn(C)c(Oc2ccccc2)c1C=NOCc1ccc(C(=O)OC(C)(C)C)cc1` belongs 0.39 µM (active). Regarding `C#CCOC(=O)[C@@H](C)Oc1ccc(Oc2ncc(Cl)cc2F)cc1`, the compound was classed as inactive. The same measure, in the same setting: to `O=C(c1ccc(O)cc1O)c1ccc(O)cc1O` belongs “inactive”; to `CC1(C)C(C=C(Cl)Cl)C1C(=O)OCc1cccc(Oc2ccccc2)c1` (centres undefined), “inactive”; to `CC(C)(c1ccc(O)cc1)c1ccc(O)cc1`, “inactive”.

As to `CCNc1nc(N)nc(Cl)n1`, the compound was called inactive. Still for that read-out and setting: to `C=CCOC(Cn1ccnc1)c1ccc(Cl)cc1Cl` (centres undefined) belongs “inactive”. Consider `O=C(Nc1ccc([N+](=O)[O-])cc1Cl)c1cc(Cl)ccc1O`, for which the AC50 is 0.179 µM (active).

In the case of `CCCN(CCC)c1c([N+](=O)[O-])cc(C(F)(F)F)c(N)c1[N+](=O)[O-]`, the outcome was inactive.

As to `N#CSCSc1nc2ccccc2s1`, the AC50 is 11.6 µM (active). As for `CSC(=O)c1cccc2nnsc12`, the outcome was inactive. With `CCCCC(CC)CN1C(=O)C2C3C=CC(C3)C2C1=O` (centres undefined), the AC50 was 4.1 µM (active).

As to `COC(=O)c1ccccc1C(=O)O`, the compound was classed as inactive.
